Reference: paper PMC5540273 (PLoS ONE, 2017)

Experiments:
Settings in all cases: concentration: 1 μM, replicates: in singlicate; n = 1
CDKL3 = tested on: CDKL3
CDKL5 = tested on: CDKL5
CHEK1 = tested on: CHEK1
CHEK2 = tested on: CHEK2
CIT = tested on: CIT
CLK1 = tested on: CLK1
CLK2 = tested on: CLK2
CLK3 = tested on: CLK3
CLK4 = tested on: CLK4
CSF1R-autoinhibited = tested on: CSF1R-autoinhibited
CSF1R = tested on: CSF1R
CSK = tested on: CSK
CSNK1A1L = tested on: CSNK1A1L
CSNK1A1 = tested on: CSNK1A1
CSNK1D = tested on: CSNK1D
CSNK1E = tested on: CSNK1E
CSNK1G1 = tested on: CSNK1G1
CSNK1G2 = tested on: CSNK1G2
CSNK1G3 = tested on: CSNK1G3
CSNK2A1 = tested on: CSNK2A1
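Further: KINOMEscan kinase panel screen.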

Row | SMILES | %Inh (CDKL3) | %Inh (CDKL5) | %Inh (CHEK1) | %Inh (CHEK2) | %Inh (CIT) | %Inh (CLK1) | %Inh (CLK2) | %Inh (CLK3) | %Inh (CLK4) | %Inh (CSF1R-autoinhibited) | %Inh (CSF1R) | %Inh (CSK) | %Inh (CSNK1A1L) | %Inh (CSNK1A1) | %Inh (CSNK1D) | %Inh (CSNK1E) | %Inh (CSNK1G1) | %Inh (CSNK1G2) | %Inh (CSNK1G3) | %Inh (CSNK2A1)
1 | CN1C(=O)C(Nc2ccccc2)=C(c2ccccc2)C1=O [SB-300079] | 19% | 0% | 0% | 0% | 4% | 0% | 18% | 0% | 0% | 0% | 16% | 0% | 0% | 0% | 0% | 0% | 0% | 0% | 0% | 0%
2 | COc1ccc(-c2coc3ccc(-c4nnc(SCc5cccc(C#N)c5)o4)cc23)cc1 | 0% | 9% | 0% | 0% | 5% | 47% | 10% | 0% | 57% | 0% | 2% | 20% | 7% | 10% | 0% | 5% | 11% | 0% | 8% | 3%
3 | Cc1nnc(-c2ccc3ncn(-c4ccc(S(C)=O)cc4)c3c2)o1 (centres unmarked) | 2% | 0% | 1% | 0% | 35% | 46% | 10% | 0% | 40% | 7% | 12% | 0% | 14% | 0% | 9% | 8% | 0% | 18% | 24% | 22%
4 | COc1cc2ncn(-c3cc(OCc4ccncc4)c(C(N)=O)s3)c2cc1OC [GSK336313] | 0% | 2% | 0% | 0% | 10% | 42% | 5% | 0% | 0% | 0% | 15% | 0% | 2% | 0% | 8% | 29% | 0% | 0% | 30% | 2%
5 | Cc1ccccc1COc1cc(-n2cnc3cc(Cl)ccc32)sc1C(N)=O [GW813349] | 23% | 2% | 0% | 0% | 21% | 18% | 3% | 0% | 6% | 0% | 0% | 0% | 0% | 24% | 1% | 2% | 0% | 7% | 8% | 5%
6 | O=C(Nc1n[nH]c2cc(-c3ccccc3F)ccc12)C1CC1 [SB-733371] | 14% | 0% | 0% | 13% | 7% | 2% | 0% | 14% | 0% | 0% | 0% | 0% | 15% | 0% | 0% | 14% | 0% | 0% | 10% | 3%
7 | Nc1nccc2scc(-c3ccc4c(c3)CCN4C(=O)Cc3ccccc3)c12 [GSK2576924] | 0% | 0% | 0% | 0% | 46% | 34% | 19% | 0% | 25% | 0% | 78% | 0% | 0% | 0% | 13% | 6% | 7% | 0% | 26% | 5%
8 | FC(F)(F)c1ccc(-c2ncn(CCCN3CCOCC3)c2-c2ccncc2)cc1 [SB-217780] | 0% | 16% | 0% | 33% | 0% | 12% | 0% | 0% | 0% | 0% | 25% | 18% | 33% | 21% | 0% | 0% | 0% | 0% | 12% | 20%
9 | C[C@@H]1CC[C@H](C(=O)NC2CCCCC2)CN1c1cc(-c2ccc3c(N)n[nH]c3c2)nc(N)n1 [GSK2291363] | 0% | 4% | 0% | 22% | 24% | 40% | 26% | 16% | 35% | 31% | 26% | 0% | 12% | 0% | 17% | 24% | 14% | 3% | 30% | 21%
10 | O=C(Nc1ccc2c(c1)OCO2)NC1CCN(c2ccnc(NCc3ccc(F)cc3)n2)CC1 [GSK1379859] | 0% | 3% | 19% | 0% | 0% | 23% | 0% | 0% | 10% | 0% | 0% | 0% | 15% | 0% | 0% | 36% | 0% | 0% | 20% | 0%
